Measured values from PubChem BioAssay (Tox21).
Inconclusive results are not listed. A call without a number means that no potency is given here. Calls of active or inactive are those of the source. Unless noted, calls follow the shape of the dose curve; as a rule, active = well fitted curve in the direction sought with a large enough effect in the repeat runs; inconclusive = weak or mixed curves; inactive = no such curve, though single readings can be large; an effect the other way counts as inactive or inconclusive.

Columns and labels:
[1] = qHTS assay to identify aromatase inhibitors - cell viability counter screen (AID 743084);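 also: cells stimulated with testosterone during compound exposure; nearly all actives have a fitted effect of over 55% in size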
[2] = qHTS assay to identify small molecule that activate the aryl hydrocarbon receptor (AhR) signaling pathway - cell viability counter screen (AID 743086);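 also: HepG2 liver cells carrying the AhR DRE luciferase reporter; series mostly up to about 70 µM; nearly all actives have a fitted effect of over 45% in size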
Outline: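 HepG2-AhR-luc (HG2L7.5c1) cells, 4000/well, treated 24 h at 37 C with compound; viability measured as CellTiter-Fluor fluorescence after 30 min in the same wells as the luciferase read.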

[3] = molecular target: Peroxisome proliferator-activated receptor gamma (Homo sapiens) (UniProt P37231); test: qHTS assay to identify small molecule agonists of the peroxisome proliferator-activated receptor gamma (PPARg) signaling pathway (AID 743094; active = well fitted activation curve with a large enough effect in the signal ratio in the repeat runs, not every such curve was filed as active; the % refers to the signal ratio)
Sequence of Peroxisome proliferator-activated receptor gamma (Homo sapiens) (P37231 whole entry, looked up): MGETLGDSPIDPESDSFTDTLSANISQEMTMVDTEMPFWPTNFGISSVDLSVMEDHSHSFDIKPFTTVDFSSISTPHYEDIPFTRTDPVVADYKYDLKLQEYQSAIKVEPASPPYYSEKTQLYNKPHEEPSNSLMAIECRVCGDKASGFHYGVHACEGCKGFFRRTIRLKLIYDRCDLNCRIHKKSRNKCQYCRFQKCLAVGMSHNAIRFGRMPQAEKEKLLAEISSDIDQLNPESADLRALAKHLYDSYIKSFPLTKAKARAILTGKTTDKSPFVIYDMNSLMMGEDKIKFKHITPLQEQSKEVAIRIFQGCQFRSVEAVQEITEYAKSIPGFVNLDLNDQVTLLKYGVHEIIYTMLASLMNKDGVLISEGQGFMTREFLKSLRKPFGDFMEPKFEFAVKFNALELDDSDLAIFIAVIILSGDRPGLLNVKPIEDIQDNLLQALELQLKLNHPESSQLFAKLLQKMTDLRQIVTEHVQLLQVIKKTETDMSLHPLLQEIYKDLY
Outline: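 Agonism was assessed in a beta-lactamase reporter system, HEK293H cells with a stably integrated UAS-bla construct under PPARg control; the 17 h treatment at 37C preceded a 1 h room-temperature FRET substrate read.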

[4] = qHTS assay for small molecule agonists of the antioxidant response element (ARE) signaling pathway - cell viability counter screen (AID 743203; calls by dose curve; also: nearly all actives have a fitted effect of over 55% in size)
Outline: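 ATP content via CellTiter-Glo luminescence served as the viability measure. Cells: ARE-bla HepG2, 2,000 per well. Exposure: 16 hrs, 37C/5% CO2.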

[5] = molecular target: Peroxisome proliferator-activated receptor delta (Homo sapiens) (UniProt Q03181); test: qHTS assay to identify small molecule agonists of the peroxisome proliferator-activated receptor delta (PPARd) signaling pathway (AID 743212; calls by dose curve)
Sequence of Peroxisome proliferator-activated receptor delta (Homo sapiens) (Q03181 whole entry, looked up): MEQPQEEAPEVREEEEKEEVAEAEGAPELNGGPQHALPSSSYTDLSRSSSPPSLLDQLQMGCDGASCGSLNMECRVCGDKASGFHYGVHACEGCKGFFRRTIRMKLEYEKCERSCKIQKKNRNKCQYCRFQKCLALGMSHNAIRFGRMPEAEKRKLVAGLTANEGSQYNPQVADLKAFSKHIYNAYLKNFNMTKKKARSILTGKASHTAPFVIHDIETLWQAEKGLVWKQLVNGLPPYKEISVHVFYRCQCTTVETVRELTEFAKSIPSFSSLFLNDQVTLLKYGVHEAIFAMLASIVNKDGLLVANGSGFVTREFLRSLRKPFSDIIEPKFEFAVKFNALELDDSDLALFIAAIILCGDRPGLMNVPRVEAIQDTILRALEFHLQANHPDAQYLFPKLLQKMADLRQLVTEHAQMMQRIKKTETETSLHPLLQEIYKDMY
Outline: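 Read-out: beta-lactamase FRET fluorescence after 2 h room-temperature incubation with LiveBLAzer B/G substrate. Cells were HEK293H carrying a UAS-bla reporter for PPARd, treated at 37 C with DMSO-dissolved compounds.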

[6] = qHTS assay to identify small molecule antagonists of the peroxisome proliferator-activated receptor delta (PPARd) signaling pathway - cell viability counter screen (AID 743213); also: nearly all actives have a fitted effect of over 50% in size
Outline: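 HEK293H cells with the PPARd UAS-bla reporter, co-treated 17 h at 37 C with compounds and L165041 (300 nM final), were lysed with CellTiter-Glo. Luminescence indicated viable cell content.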

[7] = molecular target: Peroxisome proliferator-activated receptor delta (Homo sapiens) (UniProt Q03181); test: qHTS assay to identify small molecule antagonists of the peroxisome proliferator-activated receptor delta (PPARd) signaling pathway (AID 743215; active = well fitted inhibition curve with a large enough effect in the signal ratio in the repeat runs, not every such curve was filed as active; the % refers to the signal ratio;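 also: cells stimulated with agonist L165041 at 300 nM final during compound exposure; series mostly up to about 62 µM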)
Outline: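 Here, a reporter line (HEK293H, beta-lactamase under a UAS) measures PPARd signaling. Compounds are tested against agonist L165041 at 300 nM final concentration over 17 h at 37 C, with fluorescence read after substrate.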

[8] = qHTS assay to identify small molecule agonists of the farnesoid-X-receptor (FXR) signaling pathway - cell viability counter screen (AID 743218); also: nearly all actives have a fitted effect of over 45% in size; also: potency is read from the fitted curve at half-maximal effect
Outline: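 Quantitative HTS counter screen measuring ATP-based viability via CellTiter-Glo luminescence in HEK 293T cells carrying a UAS-driven beta-lactamase reporter, after 16 h compound exposure at 37 C.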

[9] = qHTS assay to identify small molecule antagonists of the farnesoid-X-receptor (FXR) signaling pathway - cell viability counter screen (AID 743221; active = well fitted cell-killing curve with a large enough effect in the repeat runs, not every such curve was filed as active; also: nearly all actives have a fitted effect of over 50% in size)
Outline: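 Cytotoxicity is taken from ATP luminescence (CellTiter-Glo, 30 min, room temperature) in FXR-bla HEK 293T cells previously incubated 16 h at 37 C with compound and chenodeoxycholic acid at 50 uM final.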

[10] = qHTS assay to identify small molecule antagonists of the peroxisome proliferator-activated receptor gamma (PPARg) signaling pathway - cell viability counter screen (AID 743194); details: Potency: co-treated with 50 nM rosiglitazone; also: nearly all actives have a fitted effect of over 55% in size
Outline: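 Cytotoxicity counter screen in PPARg-bla HEK293H cells, same wells as reporter assay. Compounds plus 50 nM rosiglitazone (final) for 17 h at 37 C, then viability read by CellTiter-Glo luminescence.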

[11] = qHTS assay for small molecule activators of the heat shock response signaling pathway - cell viability counter screen (AID 743209); also: nearly all actives have a fitted effect of over 50% in size
Outline: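 Compounds dissolved in DMSO were added to overnight-plated HSE-bla HeLa cells and left 5 h at 37 C. Cell viability was quantified by luminescence using CellTiter-Glo.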

[12] = qHTS assay for small molecule activators of the heat shock response signaling pathway (AID 743210; active = well fitted activation curve with a large enough effect in the signal ratio in the repeat runs, with a control signal flat, not every such curve was filed as active; the % refers to the signal ratio;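 also: HeLa cells with beta-lactamase reporter driven by heat shock elements; series mostly up to about 63 µM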)
Outline: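 Beta-lactamase reporter read-out: FRET substrate fluorescence after 2.5 h at RT, following 5 h compound treatment at 37 C of HeLa cells carrying HSE-driven bla reporter; quantitative HTS format.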

[13] = qHTS assay to identify small molecule agonists of the peroxisome proliferator-activated receptor delta (PPARd) signaling pathway - cell viability counter screen (AID 743211); also: nearly all actives have a fitted effect of over 55% in size
Outline: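 Tox21 library compounds, delivered in DMSO, were incubated 17 h with PPARd-bla HEK293H cells; cytotoxicity was taken from CellTiter-Glo luminescence read 30 min after reagent addition.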

[14] = molecular target: Vitamin D3 receptor (Homo sapiens) (UniProt P11473); test: qHTS assay to identify small molecule agonists of the vitamin D receptor (VDR) signaling pathway (AID 743222; calls by dose curve)
Sequence of Vitamin D3 receptor (Homo sapiens) (P11473 whole entry, looked up): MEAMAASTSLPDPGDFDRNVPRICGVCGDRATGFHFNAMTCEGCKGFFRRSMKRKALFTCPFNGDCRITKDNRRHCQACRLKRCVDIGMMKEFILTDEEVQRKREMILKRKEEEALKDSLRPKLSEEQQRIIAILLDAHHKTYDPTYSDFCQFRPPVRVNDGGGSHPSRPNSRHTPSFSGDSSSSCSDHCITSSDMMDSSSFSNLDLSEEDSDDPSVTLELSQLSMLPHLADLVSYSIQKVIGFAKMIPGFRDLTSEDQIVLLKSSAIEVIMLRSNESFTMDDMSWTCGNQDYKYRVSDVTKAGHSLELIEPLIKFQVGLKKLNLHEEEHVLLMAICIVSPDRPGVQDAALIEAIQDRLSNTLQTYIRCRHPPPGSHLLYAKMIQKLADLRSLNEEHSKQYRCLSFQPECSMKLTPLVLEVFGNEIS
Outline: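 Tox21 cell reporter format: VDR-bla line, 16 h compound exposure in 5% CO2 at 37C, then fluorescence intensity after 2 h with LiveBLAzer B/G FRET substrate.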

[15] = molecular target: Bile acid receptor (Homo sapiens) (UniProt Q96RI1); test: qHTS assay to identify small molecule antagonists of the farnesoid-X-receptor (FXR) signaling pathway (AID 743217; active = well fitted inhibition curve with a large enough effect in the signal ratio in the repeat runs, not every such curve was filed as active; the % refers to the signal ratio)
Sequence of Bile acid receptor (Homo sapiens) (Q96RI1 whole entry, looked up): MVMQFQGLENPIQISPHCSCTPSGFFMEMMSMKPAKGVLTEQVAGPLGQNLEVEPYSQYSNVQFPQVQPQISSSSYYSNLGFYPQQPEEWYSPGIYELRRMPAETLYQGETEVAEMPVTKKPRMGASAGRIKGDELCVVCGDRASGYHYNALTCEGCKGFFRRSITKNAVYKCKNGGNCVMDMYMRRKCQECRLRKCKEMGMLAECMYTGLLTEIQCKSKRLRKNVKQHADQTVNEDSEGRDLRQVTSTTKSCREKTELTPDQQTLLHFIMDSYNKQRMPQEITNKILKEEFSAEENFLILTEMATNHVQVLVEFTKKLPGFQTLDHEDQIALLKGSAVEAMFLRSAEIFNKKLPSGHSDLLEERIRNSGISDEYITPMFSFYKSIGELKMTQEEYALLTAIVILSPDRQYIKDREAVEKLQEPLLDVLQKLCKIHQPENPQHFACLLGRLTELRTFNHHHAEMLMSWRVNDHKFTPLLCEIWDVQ
Outline: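 Test compounds are pin-transferred onto FXR-bla HEK 293T cells, then chenodeoxycholic acid is added at 50 uM final. After 16 h at 37 °C, LiveBLAzer B/G substrate is applied for 2 h at room temperature and fluorescence read.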

[16] = molecular target: Bile acid receptor (Homo sapiens) (UniProt Q96RI1); test: qHTS assay to identify small molecule agonists of the farnesoid-X-receptor (FXR) signaling pathway (AID 743220; active = well fitted activation curve with a large enough effect in the signal ratio in the repeat runs, not every such curve was filed as active; the % refers to the signal ratio)
Outline: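 FXR-UAS-bla HEK 293T cells carrying a UAS-driven beta-lactamase reporter were plated for 5 h at 37C/5% CO2, then exposed to DMSO-dissolved Tox21 10K compounds for 16 h at 37C. A LiveBLAzer B/G FRET substrate was loaded for 2 h at room temperature before fluorescence reading.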

[17] = molecular target: Peroxisome proliferator-activated receptor gamma (Homo sapiens) (UniProt P37231); test: qHTS assay to identify small molecule antagonists of the peroxisome proliferator-activated receptor gamma (PPARg) signaling pathway (AID 743191; calls by dose curve; also: series mostly up to about 63 µM; nearly all actives have a fitted effect of over 30% in size)
Outline: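 GeneBLAzer PPARg UAS-bla HEK293H cells, 5 h post-plating, exposed to compounds 17 h at 37C. LiveBLAzer B/G FRET substrate added for 1 h at room temperature; beta-lactamase reporter read by fluorescence intensity.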

[18] = molecular target: Vitamin D3 receptor (Homo sapiens) (UniProt P11473); test: qHTS assay to identify small molecule antagonists of the vitamin D receptor (VDR) signaling pathway (AID 743223; active = well fitted inhibition curve with a large enough effect in the signal ratio in the repeat runs, not every such curve was filed as active; the % refers to the signal ratio)
Outline: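 Quantitative HTS in VDR-bla reporter cells stimulated with 1alpha,25-dihydroxyvitamin D3, 3 nM final. Compound exposure 16 h, 37C, 5% CO2. Read-out: beta-lactamase FRET substrate fluorescence, 2 h RT.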

[19] = molecular target: Aryl hydrocarbon receptor (Homo sapiens) (UniProt P35869); test: qHTS assay to identify small molecule that activate the aryl hydrocarbon receptor (AhR) signaling pathway (AID 743085);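 also: HG2L7.5c1 human HepG2 liver cells with stably integrated DRE-driven firefly reporter; series mostly up to about 70 µM; nearly all actives have a fitted effect of over 15% in size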
Sequence of Aryl hydrocarbon receptor (Homo sapiens) (P35869 whole entry, looked up): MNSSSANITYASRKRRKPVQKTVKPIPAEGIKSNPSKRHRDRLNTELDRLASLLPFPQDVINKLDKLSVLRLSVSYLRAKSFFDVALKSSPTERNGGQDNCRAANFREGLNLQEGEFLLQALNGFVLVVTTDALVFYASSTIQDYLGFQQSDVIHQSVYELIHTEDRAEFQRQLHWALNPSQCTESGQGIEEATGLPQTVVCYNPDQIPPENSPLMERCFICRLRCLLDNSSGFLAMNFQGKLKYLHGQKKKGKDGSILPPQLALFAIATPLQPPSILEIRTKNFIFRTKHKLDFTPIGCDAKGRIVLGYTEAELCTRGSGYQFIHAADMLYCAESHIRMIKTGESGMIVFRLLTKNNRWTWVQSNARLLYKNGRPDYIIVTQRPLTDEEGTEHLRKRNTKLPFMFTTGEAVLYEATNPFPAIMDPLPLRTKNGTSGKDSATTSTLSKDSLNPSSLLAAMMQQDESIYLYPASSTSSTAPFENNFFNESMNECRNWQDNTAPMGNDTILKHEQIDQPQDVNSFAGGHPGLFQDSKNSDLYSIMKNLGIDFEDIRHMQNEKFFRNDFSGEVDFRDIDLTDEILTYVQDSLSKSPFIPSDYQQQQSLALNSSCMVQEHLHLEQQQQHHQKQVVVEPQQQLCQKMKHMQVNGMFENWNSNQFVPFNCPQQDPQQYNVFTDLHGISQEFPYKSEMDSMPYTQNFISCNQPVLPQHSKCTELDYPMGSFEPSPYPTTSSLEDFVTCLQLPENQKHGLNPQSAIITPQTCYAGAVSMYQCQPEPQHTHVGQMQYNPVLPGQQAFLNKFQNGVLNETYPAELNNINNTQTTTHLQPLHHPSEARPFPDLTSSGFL
Outline: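 A multiplexed format paired cell viability (CellTiter-Fluor fluorescence) with AhR-dependent luciferase output (ONE-Glo luminescence) in the same wells of HepG2 DRE-luc cells after 24 h compound exposure at 37C.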

Row | Structure (SMILES) | Potency [1] | Potency [2] | Potency [3] | Potency [4] | outcome [5] | Potency [6] | Potency [7] | Potency [8] | Potency [9] | Potency [10] | Potency [11] | outcome [12] | Potency [13] | outcome [14] | Potency [15] | outcome [16] | Potency [17] | outcome [18] | Potency [19]
1 | O=C1C(=O)c2cccc3cccc1c23 | inactive | inactive | inactive | inactive | inactive | inactive | inactive | inactive | inactive |  |  |  |  |  |  |  |  |  | 
2 | Clc1cccc2ccccc12 | inactive | inactive |  | inactive | inactive | inactive | inactive | inactive | inactive | inactive | inactive | inactive | inactive | inactive |  |  |  |  | 
3 | N#C/C(N)=C(/N)C#N | inactive | inactive | inactive | inactive | inactive |  | inactive | inactive |  | inactive | inactive | inactive | inactive | inactive | inactive | inactive |  |  | 
4 | CC/C(=N\OC/C=C/Cl)C1=C(O)CC(C2CCOCC2)CC1=O (stereo not given) | inactive | inactive |  | inactive |  | inactive | inactive | inactive | inactive | inactive | inactive | inactive | inactive | inactive |  |  |  |  | 
5 | CCC(Cl)CCl (stereo not given) | inactive | inactive |  | inactive | inactive |  | inactive | inactive |  | inactive | inactive | inactive | inactive | inactive |  |  | inactive | inactive | 
6 | CCOP(=S)(Oc1ccc([N+](=O)[O-])cc1)c1ccccc1 (stereo not given) | inactive | inactive |  | inactive | inactive | inactive |  |  | inactive | inactive | inactive |  | inactive | inactive |  |  |  | inactive | 
7 | ClCc1cccc(Cl)c1 |  |  |  | inactive | inactive |  | inactive | inactive | inactive |  | inactive | inactive | inactive | inactive | inactive | inactive | inactive | inactive | 
8 | O=C(Nc1ccccc1)Nc1ccnc(Cl)c1 |  |  |  |  | inactive |  |  | inactive | inactive |  | inactive | inactive | inactive | inactive |  | inactive |  |  | 
9 | CO[C@@H]1[C@H](OC(=O)NC(=O)CCl)CC[C@]2(CO2)[C@H]1[C@@]1(C)O[C@@H]1CC=C(C)C |  | inactive |  | inactive |  |  | inactive | 2.1 nM (active) | inactive | inactive |  |  | inactive |  |  |  |  |  | inactive
10 | C[C@@H]1CC[C@H]2[C@@H](C)C(=O)O[C@@H]3O[C@@]4(C)CC[C@@H]1[C@]32OO4 |  |  |  | inactive |  | inactive |  | inactive | inactive |  | inactive | inactive | inactive | inactive | inactive | inactive |  |  | inactive
11 | CCO[C@H]1O[C@@H]2OC3(C)CC[C@H]4[C@H](C)CC[C@@H]([C@H]1C)[C@@]24OO3 |  |  |  | inactive | inactive | inactive |  | inactive | inactive | inactive | inactive | inactive | inactive | inactive | inactive |  | inactive | inactive | 
